Molecules are shown by their SMILES. Hit rate of the full screen: of about 340,000 compounds, about 12,000 (3.5%) were called active. Entries that show only a call come without a potency. Another 18% or so got no clear call; they are omitted. The call rests on the fitted dose curve; in most records, active means well fitted inhibition curve with a large enough effect; inconclusive means small, poorly fitted or top-dose-only effect, or another doubt; inactive means no such curve, though single readings can be large or run the other way. The full list was thinned out, with actives kept by preference. Some compounds were tested as several samples or in several runs, with calls that do not always agree.
Potency means the concentration at half of the fitted maximal effect.

This assay in a line: qHTS Assay for Inhibitors of Hepatitis C Virus (HCV). To be noted: Huh7.5.1 HCVcc-Cre infection, luciferase reporter, 44 h; series mostly up to 41.8 µM. The method in brief:
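Compounds are dispensed onto cells plated 4 h earlier at 1,000 per well, with HCVcc-Cre virus (about 0.5 moi) added next. Following 44 h of culture, luminescent signal is measured for 15 sec after 15 min with substrate at room temperature.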
A general note: Quantitative high-throughput screening tests each substance at several concentrations.
Take `C#CCOCCOCCOCCNc1nc(N2CCN(C(=O)[C@H](CCC(=O)O)n3cc(CN)nn3)CC2)nc(N2CCN(C(=O)[C@H](CCC(=O)O)n3cc(CN)nn3)CC2)n1`: the Potency entry was “inactive”. On the same count and under the same terms, the same measure for `COC(=O)c1ccc(C(=O)OC)c(NC(=S)N2CCN(c3cc(Cl)ccc3C)CC2)c1`: “inactive”. As for `Cc1cccc(NC(=O)N2CC3CC(C2)c2cccc(=O)n2C3)c1` (stereo not drawn), the Potency entry is “inactive”. On to `CC(C)COc1ccc(C(=O)NNC(=O)CCC(=O)c2cccs2)cc1`, for which the Potency entry is “inactive”.

Take `Cc1cc(C(C)(C)C)n2nc(C)c(-c3ccccc3)c2n1`: the Potency entry was “inactive”. In the case of `O=S(=O)(NCCCc1ccccc1)c1ccc(Br)cc1`, the Potency entry is “inactive”. Regarding `O=C(COC(=O)c1ccccn1)NNC(=O)c1ccc(Br)cc1`, the Potency entry is “inactive”. `Cc1ccc(SCC(=O)Nc2ccc3c(c2)OCCO3)cc1`: the Potency result was “inactive”. Still for that read-out and setting: under `COc1ccccc1/C=C/C1=NC(=C\N(C)C)/C(=O)O1` stands 11.2 µM (active).

In the case of `CCOC(=O)C1=C(c2ccc(OC)cc2)C(=O)c2ccccc2C1=O`, the Potency is 7.08 µM (active). Still for that read-out and setting: the same measure for `Nc1ccn(CC(=O)N2CCN(c3ccccn3)CC2)c(=O)n1`: “inactive”; for `COC(=O)c1ccc(NCc2cc(O)ccc2O)cc1`: 5.01 µM (active). The same measure, in the same setting: the same measure for `Cc1nnc(NC(=O)c2ccc3nccnc3c2)s1`: “inactive”. The same measure, in the same setting: the same measure for `CCCCN(CC)C(=O)c1ccc2c(c1)OCO2`: “inactive”; for `CC1O[C@@H](OC2C(O)C(C)O[C@H](OC(=O)[C@]34CCC(C)(C)C[C@H]3C3=CCC5[C@@]6(C)CC(O)C(O[C@@H]7OC(CO)C(O)[C@@H](O)[C@@H]7O)[C@@](C)(C(=O)O)C6CC[C@@]5(C)[C@]3(CO)CC4)C2O[C@H]2OC(C)[C@@H](O[C@@H]3OCC(O[C@@H]4OC(CO)C(O)[C@H](O)C4O)[C@@H](O)[C@@H]3O)[C@H](O)C2O)C(O)C(O)C1O` (stereo partly drawn): “inactive”; for `NC(=O)C1CCN(C(=O)c2cc(S(=O)(=O)N3CCN(c4ccccc4)CC3)ccc2Cl)CC1`: “inactive”.

As for `CCNC(=O)CSc1nc(-c2ccccc2)cs1`, the Potency result is “inactive”. Consider `O=C(NNC(=O)c1cc(-c2ccccc2Cl)nc2ccccc12)c1csc(N2CCOCC2)n1`, for which the Potency entry is “inactive”.

For `Oc1c(Cl)cc(Cl)c(Cl)c1Cc1c(O)c(Cl)cc(Cl)c1Cl`, the Potency was 8.91 µM (active) and the activity change, negative = inhibition was -0.125% [at 8.37 µM] (inactive). For `CCCOc1ccc(Cc2c(Cl)nc(SC)nc2NC)cc1`, the Potency was 2.82 µM (active). The same measure, in the same setting: the same measure for `O=C1CC2(CCCC2)C(=O)N1CN1CCN(S(=O)(=O)c2ccc(F)cc2F)CC1`: “inactive”; for `CC(C)(C)OC(=O)CNC(=O)c1[nH]cnc1C(=O)N[C@@H](CCCCN)C(=O)OC(C)(C)C`: “inactive”; for `O=C(O)C(=Cc1ccccc1[N+](=O)[O-])c1ccccc1`: “inactive”.

For `COc1c(C)cccc1C(=O)Nc1cc(Cl)ccc1N1CCOCC1`, the Potency result was “inactive”. On the same count and under the same terms, the same measure for `O=C(Nc1ccc(N2CCOCC2)cc1)c1ccc2c(c1)OCO2`: “inactive”; for `O=C(Cn1cnc2c(OCc3ccccc3)ncnc21)NCc1nc2ccccc2[nH]1`: “inactive”; for `CC(=O)c1ccc(S(=O)(=O)N2CCN(c3nc4c(C)c(C)ccc4cc3C#N)CC2)cc1`: 10 µM (active).

For the molecule `CCOC(=O)C1(CCOC)CCN(Cc2ccc(C(=O)OC)cc2)CC1`, the Potency result is “inactive”. On the same count and under the same terms, under `Cc1ccc(C(=O)CSc2ccccc2C(=O)O)cc1` stands “inactive”. On to `CCOc1cc(-c2cc(-c3ccc(NC(C)=O)cc3)nc(N)c2C#N)ccc1O`, for which the Potency is 11.2 µM (active). The same measure, in the same setting: the same measure for `N#C/C(=C/c1ccc(-c2ccccc2[N+](=O)[O-])o1)C(=O)NCCN1CCCCC1`: “inactive”. Same read-out and setting: the same measure for `Cc1n[nH]c(=O)c2c(NC(=O)COC(=O)c3ncc(Cl)c(Cl)c3Cl)oc(C)c12`: “inactive”; for `O=C(NC1=CC(=O)c2ccccc2C1=O)c1ccccc1`: 6.31 µM (active); for `CC/C(=C\c1ccc(Cl)cc1)c1ccncc1`: “inactive”. Take `O=C(Nc1ccn(CCCNCc2ccc3[nH]ccc3c2)c(=O)n1)OCc1ccccc1`: the Potency entry is “inactive”. For the molecule `Cc1cccc(N2CCN(C(=O)c3cnn4c(C(F)F)cc(-c5ccccc5)nc34)CC2)c1C`, the Potency result is “inactive”. For the molecule `Cn1c(CC(=O)NNC(=O)c2ccccc2F)nc2ccccc21`, the Potency entry is “inactive”. Still for that read-out and setting: the same measure for `COc1ccc(CC(=O)N/N=C(\C)c2ccccn2)cc1`: “inactive”. Regarding `O=C1N/C(=C/c2cccn2-c2ccccc2)C(=O)N1c1cccc(Cl)c1`, the Potency entry is “inactive”.

With `CC(C)(C)c1ccc(C(=O)NCc2ccco2)cc1`, the Potency entry is “inactive”. For the molecule `C#CCOCCOCCOCCNc1nc(N2CCOCC2)nc(N2CCN(C(=O)[C@H](Cc3ccc(O)cc3)n3cc(CCO)nn3)CC2)n1`, the Potency entry is “inactive”.

In the case of `O=C1c2ccccc2S(=O)(=O)N1CC(O)Cn1c2ccccc2c2ccccc21` (stereo not drawn), the Potency result is “inactive”. As to `CN(C)S(=O)(=O)c1ccc(Oc2ccc(S(=O)(=O)N(C)C)cc2)cc1`, the Potency is 11.2 µM (active).

In the case of `Cc1c(Cl)c([N+](=O)[O-])nn1Cc1ccc(C(=O)N/N=C\c2cc(Cl)ccc2O)o1`, the Potency is 12.6 µM (active). For `O=C(Cc1ccc(Br)cc1)NCCc1ccccc1`, the Potency result is “inactive”. Still for that read-out and setting: under `CN(Cc1cnccn1)C(=O)c1cc(COc2cccc(C(F)(F)F)c2)on1` stands “inactive”; under `CCOC(=O)C(=O)Nc1nc(-c2ccccc2)c(CC)s1`, “inactive”. Still for that read-out and setting: the same measure for `Cc1ccc(OCC(=O)Oc2ccccc2[N+](=O)[O-])cc1`: “inactive”; for `CC1(C)NC(=O)N(CC(=O)N2CCN(S(=O)(=O)c3ccccc3F)CC2)C1=O`: “inactive”; for `COc1ccc(OCCCC(=O)OC(C)C(=O)Nc2ccccc2[N+](=O)[O-])cc1` (stereo not drawn): “inactive”.

Regarding `CC(=O)Nc1ccc(NC(=O)COc2ncnc3ccccc23)cc1`, the Potency entry is “inactive”. The same measure, in the same setting: under `Cc1ccc(-c2csc(C(C#N)=C(O)CN3CCN(C(=O)c4ccco4)CC3)n2)cc1` stands “inactive”.

In the case of `Cc1ccc2nc(-c3ccc(NC(=O)c4cccnc4)cc3)oc2c1`, the Potency was 10 µM (active).

Consider `CC[C@]12c3[nH]c4ccc(Cl)cc4c3CCN1C(=O)[C@@H](CC(=O)NCCN1CCOCC1)C[C@@H]2C(=O)N1CCN(C(=O)C2CC2)CC1`, for which the Potency entry is “inactive”. Still for that read-out and setting: the same measure for `COc1ccc(S(=O)(=O)N2CCc3ccccc32)cc1C(=O)Nc1cc(S(C)(=O)=O)ccc1Cl`: “inactive”. Still for that read-out and setting: the same measure for `COc1ccccc1NC(=O)CSc1nnc(Cn2nnc(-c3ccccc3)n2)n1-c1ccccc1`: 31.6 µM (active). The same measure, in the same setting: the same measure for `O=C1c2ccccc2S(=O)(=O)c2cc(N3CCN(c4ccccn4)CC3)ccc21`: “inactive”.

On to `COc1ccc(S(=O)(=O)N2CCN(C(=S)NCC3CCCO3)CC2)cc1OC` (stereo not drawn), for which the Potency entry is “inactive”. Still for that read-out and setting: under `COc1ccc(C(C(=O)NC2CCCCC2)N(C(=O)c2snc(C(N)=O)c2N)c2ccccc2OC)cc1` (stereo not drawn) stands “inactive”. `O=C(NCc1ccccc1Cl)C1CCN(S(=O)(=O)N2CCOCC2)CC1`: the Potency entry was “inactive”. Still for that read-out and setting: the same measure for `O=C(COC(=O)Cc1c[nH]c2ccccc12)NCCc1ccccc1`: “inactive”. Still for that read-out and setting: under `COc1ccccc1Cn1c(=S)[nH]c2cc(C(=O)N3CCN(C)CC3)ccc2c1=O` stands “inactive”; under `COC(=O)c1ccc(CNC(=O)Cn2cc(C)c(=O)[nH]c2=O)cc1`, “inactive”; under `CC(=O)Nc1ccc(S(=O)(=O)N2CCN(c3ccc([N+](=O)[O-])c(NCCN4CCOCC4)c3)CC2)cc1`, “inactive”. On the same count and under the same terms, under `CCCOc1ccc(C2=CSC3=NCCN23)cc1Cl` stands 11.2 µM (active); under `Nc1c(-c2ccccc2)nnn1Cc1ccccc1`, “inactive”. Turning to `O=C(CCCCCn1c(=S)[nH]c2cc3c(cc2c1=O)OCO3)N1CCN(c2ccc(F)cc2)CC1`, the Potency result is “inactive”. For `COc1ccc(CNC(=O)C[C@H]2C[C@H](C(=O)N3CCOCC3)[C@@]3(C)c4[nH]c5cc(CCC(=O)N(C)C)ccc5c4CCN3C2=O)cc1OC`, the Potency result is “inactive”. Regarding `CCCS(=O)(=O)N1CCC(CCOc2ccccc2)(C(=O)OCC)CC1`, the Potency result was “inactive”. In the case of `C=CCn1c(SCC(=O)NCCCO)nc2sc3c(c2c1=O)CCC3`, the Potency entry is “inactive”.

On to `O=[N+]([O-])c1ccc(N2CCSCC2)cc1O`, for which the Potency result was “inactive”. On to `COc1ccc(-c2ccc(CNCCCN3CCOCC3)o2)cc1Cl`, for which the Potency is 11.2 µM (active). Regarding `COc1cccc(N(C(=O)C2COc3ccccc3O2)C(C(=O)NC2CCCCC2)c2ccc(O)cc2)c1` (stereo not drawn), the Potency entry was “inactive”. Consider `CC(C)(C)Nc1nc(-c2ccccn2)nc2ccccc12`, for which the Potency was 4.47 µM (active).

As to `O=C(Nc1ccon1)c1nc[nH]c1C(=O)NCc1ccccc1`, the Potency result is “inactive”. Still for that read-out and setting: under `Cc1noc(C)c1C(=O)N1CCOCC1` stands “inactive”; under `CC(Oc1ccc2c(-c3ccccc3)cc(=O)oc2c1)C(=O)NC(Cc1c[nH]c2ccccc12)C(=O)O` (stereo not drawn), “inactive”; under `CCOc1cc2[nH]c(=S)n(Cc3ccc(C(=O)NCCOC)cc3)c(=O)c2cc1OCC`, “inactive”. Turning to `CN(CC(=O)Nc1cccc(F)c1)C(=O)C1CSC2(C)CCC(=O)N12` (stereo not drawn), the Potency entry was “inactive”. On the same count and under the same terms, under `O=C(OCCN1C(=O)c2ccccc2C1=O)[C@@H]1CC(O)CN1S(=O)(=O)c1ccccc1[N+](=O)[O-]` (stereo partly drawn) stands “inactive”; under `Nc1cccnc1Sc1ccccc1`, “inactive”. With `COc1ccc(NC(=O)c2cnc(NS(=O)(=O)c3ccccc3)nc2)cc1`, the Potency entry was “inactive”.

For the origin of these results see PubChem BioAssay AID651820 (National Center for Advancing Translational Sciences (NCATS), 2012).
